According to PubChem BioAssay (NCATS):
Inconclusive results are not listed. The source made the active and inactive calls. The call rests on the fitted dose curve; in most records, active means well fitted cell-killing curve with a large enough effect; inconclusive means small, poorly fitted or top-dose-only effect, or effect the other way; inactive means no such curve, though single readings can be large or run the other way.

Experiment: Quantitative High-Throughput drug screen in 47 multiple myeloma cell lines against the NCATS MIPE library collection: OPM1_PLB cell viability assay (AID 1918989); further: nearly all actives have a fitted effect of over 40% in size
Conditions: CellTiter-Glo, 48 h; series mostly up to 45.8 µM; viability (% of control): at the top concentration
Procedure, shortened: (§1)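 MIPE 4.0 approved/investigational drugs; 500 cells/well; 48 h 37 °C humidified 5% CO2; CTG luminescence readout; DMSO = 100%, media = 0% viability.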
Potency means the concentration at half of the fitted maximal effect.

| SMILES | Potency | viability (% of control) |
| --- | --- | --- |
| COC[C@H](NC(=O)c1cnc(C)s1)C(=O)N[C@@H](COC)C(=O)N[C@@H](Cc1ccccc1)C(=O)[C@@]1(C)CO1 | 118 nM (active) | – |
| O=c1ccn([C@@H]2O[C@H](CO)[C@H](O)[C@@H]2F)c(=O)[nH]1 | – | 138% (inactive) |
| Cn1cc(CNCC2CCN(c3ncc(C(=O)NO)cn3)CC2)c2ccccc21 | 11.8 nM (active) | – |
| CC(=O)NCC(=O)N1[C@H]2CC[C@H]1c1cc(Nc3ncc(C(F)(F)F)c(NC4CCC4)n3)ccc12 | 590 nM (active) | – |

Experiment: Quantitative High-Throughput drug screen in 47 multiple myeloma cell lines against the NCATS MIPE library collection: SKMM1_PLB cell viability assay (AID 1919863); further: nearly all actives have a fitted effect of over 35% in size
Conditions: SKMM1 myeloma viability, CellTiter-Glo ATP, 48 h; viability: hits give low values
Procedure, shortened: as §1

| SMILES | Potency | viability |
| --- | --- | --- |
| COc1ccc(C=Cc2cc(OC)c(OC)c(OC)c2)cc1NC(=O)[C@H](N)CO | 5.9 nM (active) | – |
| CCN(CC)Cc1ccc2cc(COC(=O)Nc3ccc(C(=O)NO)cc3)ccc2c1 | 935 nM (active) | – |
| CC(=O)OCC(=O)[C@@]1(O)CC[C@H]2[C@@H]3CCC4=CC(=O)CC[C@]4(C)[C@@H]3C(=O)C[C@@]21C | – | 120% (inactive) |
| COc1ccc2c(c1OC)C(=O)OC2[C@H]1c2c(cc3c(c2OC)OCO3)CCN1C (stereo partly specified) | 23.5 nM (active) | – |
| COc1cccc2c1C(=O)c1c(O)c3c(c(O)c1C2=O)C[C@@](O)(C(C)=O)C[C@H]3O[C@H]1C[C@H](N)[C@H](O)[C@H](C)O1 | 166 nM (active) | – |
| C[C@H]1O[C@H](O[C@H]2[C@H](O)[C@@H](O)[C@@H](O[C@H]3[C@H](O)[C@@H](O)C(O)O[C@H]3CO)O[C@H]2CO)[C@H](O)[C@@H](O)[C@H]1N[C@H]1C=C(CO)[C@@H](O)[C@H](O)[C@@H]1O (stereo partly specified) | – | 131% (inactive) |
| CC[C@H]1OC(=O)[C@H](C)[C@@H](O[C@H]2C[C@@](C)(OC)[C@@H](O)[C@H](C)O2)[C@H](C)[C@@H](O[C@@H]2O[C@H](C)C[C@H](N(C)C)[C@@H]2O)[C@](C)(OC)C[C@@H](C)C(=O)[C@H](C)[C@@H](O)[C@]1(C)O | 105 nM (active) | – |
